Only some compounds are listed: those with a hit (about 4.1% of all), similar ones and a draw of the others.
Jurkat NFkB inh – inhibitors of the PMA/ionomycin-induced NF-kB reporter in Jurkat cells; PMA/ionomycin-induced NF-kB luciferase reporter, luminescence; inhibition, % at 4 µM; hit rate 0.53% among 330,000; AID 435003; in the data active = inhibition above about 50%
Mdm2 MdmX PPI – inhibitors of human Mdm2/MdmX interaction; O15151+Q00987; SaOS-2 split-luciferase Mdm2/MdmX complementation, luminescence; inhibition, % at 8 µM; hit rate 3% among 330,000;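 active = inhibition of at least 50% at 8 µM in the primary screen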
Target sequence (O15151 whole entry, looked up): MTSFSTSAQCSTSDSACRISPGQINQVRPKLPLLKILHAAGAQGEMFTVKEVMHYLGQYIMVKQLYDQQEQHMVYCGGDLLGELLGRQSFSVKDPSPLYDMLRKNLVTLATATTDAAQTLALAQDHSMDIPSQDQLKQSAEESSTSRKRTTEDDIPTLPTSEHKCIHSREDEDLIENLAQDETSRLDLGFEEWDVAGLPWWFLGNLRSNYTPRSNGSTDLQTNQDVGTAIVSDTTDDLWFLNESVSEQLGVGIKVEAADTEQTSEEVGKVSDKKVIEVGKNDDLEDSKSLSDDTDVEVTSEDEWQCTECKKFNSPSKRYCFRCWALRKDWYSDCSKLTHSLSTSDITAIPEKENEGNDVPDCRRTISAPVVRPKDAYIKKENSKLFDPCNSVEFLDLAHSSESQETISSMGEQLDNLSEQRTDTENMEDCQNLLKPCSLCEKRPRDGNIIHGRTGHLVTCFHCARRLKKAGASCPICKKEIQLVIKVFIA
Target sequence (Q00987 whole entry, looked up): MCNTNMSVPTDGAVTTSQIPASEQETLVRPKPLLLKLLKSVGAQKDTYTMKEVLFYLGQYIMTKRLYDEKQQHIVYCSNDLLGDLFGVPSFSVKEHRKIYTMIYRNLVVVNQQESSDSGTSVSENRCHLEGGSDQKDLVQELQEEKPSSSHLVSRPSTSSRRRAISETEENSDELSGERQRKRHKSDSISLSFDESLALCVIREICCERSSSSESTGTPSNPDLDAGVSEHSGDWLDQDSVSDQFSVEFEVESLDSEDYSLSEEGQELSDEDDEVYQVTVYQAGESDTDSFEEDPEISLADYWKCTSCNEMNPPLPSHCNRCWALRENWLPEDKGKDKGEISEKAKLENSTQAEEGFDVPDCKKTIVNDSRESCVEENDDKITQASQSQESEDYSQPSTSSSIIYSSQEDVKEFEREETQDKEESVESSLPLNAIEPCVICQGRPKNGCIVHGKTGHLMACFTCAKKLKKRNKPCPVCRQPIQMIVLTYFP
Gli-Sufu antag – blocks Gli-Sufu signaling in a luciferase reporter | Sufu-KO-LIGHT fibroblasts, Gli luciferase reporter luminescence | inhibition, % at 5 µM | hit rate 0.74% among 340,000 | AID 588413;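 active = inhibition above about 55%, limit read from the data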
697 NFkB inh – inhibitors of the PMA/ionomycin-induced NF-kB reporter in 697 B cells; 697 B-cell NF-kB luciferase reporter, 16 h; inhibition, % at 4 µM; hit rate 0.33% among 330,000; AID 435022; in the data active = inhibition above about 35%
aSyn UTR inh – 5' untranslated region of α-synuclein, MLPCN primary screen | alpha-synuclein 5'UTR reporter, inhibitor activity | inhibition, % (tested at 7.5 µM) | hit rate 0.82% among 300,000 | AID 1813; in the data active = inhibition above about 60%; inconclusive = no clear call, values can overlap the other calls;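 also: H4 neuroglioblastoma cells stably carrying SNCA 5'UTR luciferase fusion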
KLF5 inh – inhibitors of KLF5 expression | hit rate 0.23% among 290,000 | inhibition, % at 5 µM | DLD-1 KLF5 promoter-luciferase reporter, luminescence | AID 1700;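 active = inhibition above a per-plate limit of that plate's mean compound inhibition plus 3 SD, cut at about 60% in these data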;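 also: higher means less KLF5 promoter-driven luciferase light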
Gli-Sufu confirm – confirmation of Gli-SUFU pathway antagonists | shares compounds with Gli-Sufu antag | inhibition, % at 5 µM | Sufu-KO-LIGHT cells, Gli luciferase reporter, luminescence | AID 602428 | hit rate 40% among 2,500;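 active = mean inhibition at 5 µM reaching about 45%, limit read from the data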
SufuKO cytotox – cytotoxicity counter-screen for Gli-SUFU antagonists; shares compounds with Gli-Sufu antag; cytotoxicity, % at 5 µM; AID 651994; hit rate 32% among 2,500; Sufu-KO-LIGHT cells cytotoxicity, ATP luminescence;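 active = mean cytotoxicity at 5 µM above about 25%, limit read from the data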;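 also: cells exposed to compound overnight for roughly 16 to 18 hours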
Wnt3a counter – counter-screen for Gli-SUFU antagonists: Wnt3a reporter inhibition. inhibition, % at 6.25 µM. hit rate 20% among 2,500. Wnt-LIGHT cells, Wnt3a-driven luciferase reporter, luminescence. shares compounds with Gli-Sufu antag;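 active = mean inhibition above about 25%, limit read from the data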
Large screens that a line does not name were inactive (follow-up assays come after a bar, where shown).

Cc1ccc(Cl)cc1S(=O)(=O)N1CCC(C(=O)NC2CCN(Cc3ccccc3)CC2)CC1	none | Gli-Sufu confirm inactive | SufuKO cytotox inactive | Wnt3a counter inactive
CN(C)C(=S)SCC(=O)NC(=O)NC(C)(C)C	none
CCOC(=O)c1ccc(NC(=O)c2ccccc2N(C)S(=O)(=O)c2ccccc2)cc1	none
CC(=O)c1ccc(NC(=S)N2CCN(C(=S)Nc3ccc(C(C)=O)cc3)C(C)C2)cc1 (centres undefined)	Gli-Sufu antag 58.0 | Gli-Sufu confirm inactive | SufuKO cytotox 31.4 | Wnt3a counter inactive
Cc1cccnc1NC(=O)NC(=O)c1ccc(C(C)(C)C)s1	none
O=C(c1ccc(-c2ccccc2)cc1)C1CCCN(Cc2ccncc2)C1 (centres undefined)	none | Gli-Sufu confirm inactive | SufuKO cytotox inactive | Wnt3a counter inactive
COc1ccc(CCNC(=O)C2CCC(C(C)(C)C)CC2)cc1OC (centres undefined)	none
Oc1ccc(-c2nc3ccc4ccccc4c3c3c2CCC3)cc1O	Gli-Sufu antag 56 | Gli-Sufu confirm inactive | SufuKO cytotox inactive | Wnt3a counter inactive
CCOc1ccc(NC(=O)CCSc2nnc(C)s2)cc1	none | Gli-Sufu confirm inactive | SufuKO cytotox inactive | Wnt3a counter inactive
Cc1nnc(SCC(=O)NC2CCCCC2)n1N	none (no result: aSyn UTR inh, KLF5 inh)
COc1ccc(NC(=O)C2=CCN(S(=O)(=O)c3ccccc3)CC2)cc1OC	none
COc1ccccc1NC(=O)CN(c1ccccc1)S(=O)(=O)c1ccccc1	none | Gli-Sufu confirm inactive | SufuKO cytotox inactive | Wnt3a counter inactive
CCn1c(=O)c2cc(C(=O)NCC(OC)OC)sc2c2ccccc21	none | Gli-Sufu confirm inactive | SufuKO cytotox inactive | Wnt3a counter inactive
COc1ccc(N/C=C(\C#N)S(=O)(=O)c2ccc(Cl)cc2)c(OC)c1	Gli-Sufu antag 65.0 | Gli-Sufu confirm inactive | SufuKO cytotox inactive | Wnt3a counter inactive
O=C(NCc1ccc2c(c1)OCO2)c1ccc(Cl)c(S(=O)(=O)NCc2ccccc2)c1	none
COCCn1c(SCC(=O)NC(=O)NC2CCCC2)nc2ccccc2c1=O	none (no result: Gli-Sufu antag, aSyn UTR inh, KLF5 inh)
CC(=O)c1ccc(NC(=O)CSc2n[nH]c(-c3cccnc3)n2)cc1	none
CCC(C(=O)NCCN1CCN(C)CC1)n1c(C)c2cnn(-c3ccccc3)c(=O)c2c1C (centres undefined)	Gli-Sufu antag 94 | Gli-Sufu confirm inactive | SufuKO cytotox inactive | Wnt3a counter inactive
Cc1nnsc1C(=O)NC1CCCc2c1cnn2-c1ccc(C(C)(C)C)cc1 (centres undefined)	Gli-Sufu antag 62.4 | Gli-Sufu confirm 58.9 | SufuKO cytotox 53.1 | Wnt3a counter inactive
CCOc1ccc(OCC)c(S(=O)(=O)NCCOC23CC4CC(CC(C4)C2)C3)c1	none | Gli-Sufu confirm inactive | SufuKO cytotox 31 | Wnt3a counter inactive
COc1ccc(-c2cc(C(F)(F)F)n3ncc(C(=O)N4CCCCC4c4cccnc4)c3n2)cc1 (centres undefined)	none | Gli-Sufu confirm inactive | SufuKO cytotox inactive | Wnt3a counter inactive
CCN(Cc1ccccc1)C(=O)COC(=O)c1cc(=O)[nH]c2ccccc12	none
CCN(c1ccccc1)S(=O)(=O)c1ccc(Cl)c(NC(=O)CSc2ncn[nH]2)c1	none
Cc1ccccc1-n1c(=O)cc(N2CCc3ccccc32)[nH]c1=O	Gli-Sufu antag 63 | Gli-Sufu confirm inactive | SufuKO cytotox inactive | Wnt3a counter inactive
CN(C)S(=O)(=O)c1ccc2nnn(O)c2c1	Gli-Sufu antag 58.8 | Gli-Sufu confirm inactive | SufuKO cytotox inactive | Wnt3a counter inactive
COc1ccc(C2CC(C(F)(F)F)n3nc(C(=O)NCc4c(C)nn(C)c4C)c(Cl)c3N2)cc1 (centres undefined)	Gli-Sufu antag 61 | Gli-Sufu confirm 50 | SufuKO cytotox 42 | Wnt3a counter inactive
COc1ccc(CN(C)CC(=O)NC2CCCc3ccccc32)cc1OC (centres undefined)	none
COc1ccc(C(C)=NNC(=O)c2cccc(S(=O)(=O)N3CCCC3)c2)cc1	none (no result: aSyn UTR inh, KLF5 inh)

Screening data from PubChem BioAssay.
